A selection: hits, their analogues and other compounds. The true share with any hit is near 6%.
D1 ag: human D1 receptor agonism | AID 504660 | P21728 | activation, % at 2 µM | HEK293 T-REx D1 cells, calcium flux, agonist mode | hit rate 1% among 360,000; in the data active = activation above about 30%
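Agonism was scored from calcium flux recorded over 180 s (1 read/s) after pintool compound addition, following a 10-cycle baseline. Cells were inducible force-coupled HEK293 TREx D1, plated overnight at 30 C and loaded with no-wash calcium dye.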
D3 antag: antagonists of human D3 dopamine receptor. D3R cells, DiscoveRx beta-arrestin luminescence, antagonist mode; stronger effect = lower value. max response, negative = inhibition, %. hit rate 2.5% among 360,000. AID 652054; in the data active = max response below about -50%; inconclusive = no clear call, values can overlap the other calls
Target sequence (P35462 whole entry, looked up): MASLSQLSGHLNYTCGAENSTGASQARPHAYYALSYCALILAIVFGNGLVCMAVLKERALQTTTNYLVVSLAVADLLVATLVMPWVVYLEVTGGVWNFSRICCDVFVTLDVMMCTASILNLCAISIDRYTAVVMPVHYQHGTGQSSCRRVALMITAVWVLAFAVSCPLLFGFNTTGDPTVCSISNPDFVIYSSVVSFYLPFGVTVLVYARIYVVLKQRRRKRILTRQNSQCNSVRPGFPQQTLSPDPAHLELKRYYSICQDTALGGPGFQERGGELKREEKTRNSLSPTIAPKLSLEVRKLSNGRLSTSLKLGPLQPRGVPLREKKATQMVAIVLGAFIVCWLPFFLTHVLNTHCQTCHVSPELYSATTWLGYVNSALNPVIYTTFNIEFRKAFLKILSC
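Cells expressing the human receptor were seeded at 1500 cells/well, incubated overnight at 37 degrees C in 5% CO2, then exposed to library compounds with dopamine controls for 90 minutes at 37 degrees C before luminescent detection.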
D1 PAM: enhances dopamine response at the human D1 receptor. P21728. HEK293 TREx D1 cells, calcium flux, dopamine EC20 potentiation. potentiation, % at 10 µM. hit rate 0.036% among 360,000; in the data active = potentiation above about 30%
D3 ag: agonists of human D3 dopamine receptor; max activation, %; hit rate 0.58% among 410,000; D3R DiscoveRx beta-arrestin cells, luminescence, 90 min; P35462; in the data active = max activation above about 30%
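Agonist-mode cell screen: cells plated at 1500/well and incubated overnight at 37 °C, then exposed to library compounds for 90 min at 37 °C. Detection reagent was added for 30–60 min at room temperature, and luminescence was read.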
D1 antag: human D1 dopamine receptor antagonism | P21728 | HEK293 TREx D1 cells, calcium flux, dopamine EC80; stronger effect = lower value | activity change, negative = inhibition, % at 10 µM | hit rate 3.2% among 360,000 | AID 504652; in the data active = activity change below about -30%
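Cells carrying a force-coupled, tetracycline-inducible human D1 receptor report calcium flux. Each well gets a 10 s baseline, compound with 180 s monitoring, then an EC80 dopamine stimulus with a second 180 s kinetic read.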
Large screens that a line does not name were inactive; ! = not active in a repeat.

O=[N+]([O-])c1ccc(C2=NN(CCO)C(=Nc3ccc(OC(F)(F)F)cc3)SC2)cc1	D3 antag -56.1
CCC1Cc2c(nc(N)c3c(N)nc(N4CCCCC4)c(C#N)c23)O1 (centres undefined)	D1 antag -31
O=C(Cn1c(SCc2ccc(F)cc2)nc2cccnc21)Nc1ccccc1F	none (no result: D3 antag)
CCOC(=O)[C@]12CCC=C1N(Cc1ccco1)C(=O)[C@H](CC(=O)NCCc1ccccc1OC)C2	none (no result: D1 ag, D1 PAM, D1 antag)
Cc1ccc(OCCCSc2nc(-c3ccc(C(C)(C)C)cc3)nc3cc(=O)[nH]n23)cc1C	D3 ag 33.4 (no result: D3 antag)
Cc1ccc(S(=O)(=O)c2ccc([N+](=O)[O-])o2)cc1	D3 antag -111 (no result: D1 ag, D1 PAM, D1 antag)
O=S(=O)(O)c1nnc2sc3ccccc3n12	D1 antag -35.6
CC(=O)c1sc2c(c1C)c(=O)n(-c1ccc(Cl)cc1)c(=O)n2Cc1ccc(Cl)cc1	none (no result: D3 antag)
NC(=O)c1ccc(NC(=O)CSc2nncn2-c2ccccc2)cc1	none
O=C(Nc1ccccc1)c1nnn(Cc2ccccc2)c1NC(=O)C(F)(F)F	none
CC(C)(C)OC(=O)[C@H]1[C@H](c2ccc([N+](=O)[O-])cc2)C2(C(=O)c3ccccc3C2=O)C2c3ccccc3C=NN21 (some centres undefined)	D3 antag -59
O=C(COc1ccccc1[N+](=O)[O-])Nc1cc(-c2nc3cc(Cl)ccc3o2)ccc1Cl	D1 antag -45 (no result: D3 antag)
CC1CCN(CC(O)COc2ccc(-c3ccccc3)cc2)CC1 (centres undefined)	D3 antag -72.6
CC(=O)N(Nc1ccccc1)c1ccccc1	D1 antag -52
Cc1cc(Br)cc2c1N(Cc1ccccc1OC(C)C)C(=O)C2=O	D1 antag -51 (no result: D3 antag)
COc1ccccc1Cc1c(-c2ccco2)nc2c(C)cc(Br)cn12	D3 antag -92.4 (no result: D1 ag, D1 PAM, D1 antag)
COc1ccc(NC(=O)c2ccc3c(c2)CCN3S(C)(=O)=O)cc1	none (no result: D1 ag, D1 PAM, D1 antag)
CC(=O)[C@@H]1[C@@H]2C(=O)N(C3CCCCC3)C(=O)[C@@H]2C2c3ccccc3C=CN21 (some centres undefined)	none (no result: D3 antag, D3 ag)
Cc1ccc(C(=O)N2[C@@H]3CN(C)C(=O)[C@@]2(C)[C@H]2C(=O)N(Cc4ccccc4)C(=O)[C@@H]32)cc1	D3 ag 32 (no result: D1 ag, D1 PAM, D1 antag)
Fc1ccc(-c2ccc3c(c2)C2CC3CCN2Cc2ccc3c(c2)OCO3)cc1 (centres undefined)	none (no result: D1 ag, D1 PAM, D1 antag)
CN(C(=O)c1cc2n(n1)C(C(F)(F)F)CC(c1ccco1)N2)c1ccccc1 (centres undefined)	D1 antag -50
Cc1ccc2nc(SCC(=O)NCc3ccc(S(N)(=O)=O)cc3)[nH]c2c1	none
COc1ccc(CNC(=O)Cn2c(=O)nc(-c3ccccc3)c3ccccc32)cc1OC	D3 ag 32.9 (no result: D3 antag)
O=C(C1=C[C@@H](c2csc3ccccc23)C[C@@H](OCc2ccc(CO)cc2)O1)N1CCN(Cc2ccccc2)CC1	D3 antag -53
O=C(c1ccccc1F)c1cc2c(cc1[N+](=O)[O-])OCCO2	none
OCc1ccccc1OCCOc1ccc(Cl)c2cccnc12	none
CCOC(=O)c1nn(-c2ccccc2)c(=O)cc1OCC(=O)Nc1ccccc1OCC	none
COc1ccc(C(CNC(=O)COc2ccc(Cl)cc2C)N2CCCCC2)cc1 (centres undefined)	none
Cc1ccc(C(=O)C2CCN(CC(=O)Nc3ccc(N(C)C)cc3)CC2)cc1	D3 antag -82
CCn1nnc(NC(=O)c2ccco2)n1	none
C[C@H](NC(=O)c1nc[nH]c1C(=O)N[C@@H](Cc1ccccc1)C(=O)OC(C)(C)C)c1ccccc1	D3 antag -58
CSc1ccc(CN2CCN(C3CCCC3)C(CCO)C2)cc1 (centres undefined)	none
O=C(Nc1ccc2c(c1)CCC2)Nc1ccccc1F	none
Cc1nc(-c2ccc(S(=O)(=O)NCc3ccc(F)cc3)cc2)co1	D1 antag -56 (no result: D3 antag)
Cc1ccccc1NC(=S)NNc1ncc(C(F)(F)F)cc1Cl	D3 antag -93.1
Cn1nnnc1SCCCNCc1cc(Cl)ccc1OCc1ccccc1	D1 ag 40 (no result: D3 antag)
COC(=O)c1ccc(/C=C(\C#N)c2nc3ccccc3s2)cc1	D1 ag 55.8
COc1cccc(-c2nc(CS(=O)(=O)CC(=O)NCc3cccc(Cl)c3)c(C)o2)c1	none (no result: D3 antag)
COc1ccc(S(=O)(=O)N2CCN(CC(=O)NC3CC3)CC2)cc1	none
CCOC(=O)/C=C/C(=O)Nc1cccc([N+](=O)[O-])c1	none
CCOC(=O)c1cccc(NC(=O)CC2C(=O)N(c3ccc(Cl)cc3)C(=O)N2C2CCCC2)c1 (centres undefined)	none (no result: D3 antag)
Cc1cccc(C(=O)NCC(=O)OCC(=O)N(C)CC(=O)Nc2ccc(F)cc2)c1	none
